Bioassay records (PubChem BioAssay)
GLD-1 RNA inh: GLD-1/TGE RNA complex disruptors, primary screen, biochemical, fluorescence polarization; 320,000 tested, 0.44% active; inhibition, % at 5.96 µM; purified GLD-1 + fluorescein TGE RNA;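 active = percent inhibition above a per-plate cutoff, the plate mean of test compounds plus 3 SD, cut at about 30% in these data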
EBV gp42 inh: Epstein-Barr virus gp42 inhibitors, primary screen, biochemical, uHTS, fluorescence polarization; Glycoprotein 42 (Epstein-Barr virus (strain AG876)), Q1HVG2; Fluorescence polarization binding assay, mP read-out; inhibition, % (tested at 21.74 µM); 220,000 tested, 0.42% active; AID 1085, 2008; in the data active = inhibition above about 50%
Target sequence (Q1HVG2 whole entry, looked up): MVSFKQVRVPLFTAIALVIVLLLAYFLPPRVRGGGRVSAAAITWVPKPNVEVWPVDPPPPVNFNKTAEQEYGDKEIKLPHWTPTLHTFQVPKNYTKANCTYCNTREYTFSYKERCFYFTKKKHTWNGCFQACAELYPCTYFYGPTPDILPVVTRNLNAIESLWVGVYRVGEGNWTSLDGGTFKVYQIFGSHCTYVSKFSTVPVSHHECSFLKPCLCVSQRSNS
MEX-5 binding: MEX-5 zinc finger RNA-binding disruptors – biochemical, C. elegans, fluorescence polarization, MLPCN library, primary screen | Zinc finger protein mex-5 (Caenorhabditis elegans), Q9XUB2 | AID 1832, 2009 | activity score (negative = inhibition of binding), % at 10 µM | MEX-5/FITC-TCR2 RNA binding; active compounds read low | 300,000 tested, 0.38% active;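 active = inhibition past about -25% in most replicates, and total fluorescence under double the plate's negative control median, limit read from the data; inconclusive = replicates evenly split on the limit, or fluorescence at least double controls; inactive = too little inhibition in most replicates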
eLon inh: inhibitors of E. coli Lon protease, primary screen, biochemical, fluorescence polarization; inhibition, % at 7.94 µM; purified E. coli Lon protease; 360,000 tested, 0.42% active; in the data active = inhibition above about 13%, passing the limit was not always enough
Bcl-xL primary: inhibitors of human Bcl-xL, primary screen, biochemical, fluorescence polarization, HTS; inhibition, % at 10.9 µM; 320,000 tested, 0.7% active; Bcl-2-like protein 1 (Homo sapiens), Q07817; GST-Bcl-xL / FITC-Bim BH3 peptide fluorescence polarization; AID 2129, 2009;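 active = inhibition above the mean of all tested compounds plus 3 SD, cutoff set per campaign, cut at about 30% in these data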;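 also: inhibitors lower millipolarization by displacing the labeled peptide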
Target sequence (Q07817 whole entry, looked up): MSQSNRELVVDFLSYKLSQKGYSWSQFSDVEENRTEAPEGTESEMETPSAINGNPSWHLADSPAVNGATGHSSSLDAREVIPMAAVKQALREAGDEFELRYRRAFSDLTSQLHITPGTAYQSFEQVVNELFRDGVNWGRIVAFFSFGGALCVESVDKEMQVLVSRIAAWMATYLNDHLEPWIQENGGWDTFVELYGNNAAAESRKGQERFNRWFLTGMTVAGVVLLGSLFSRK
Numbers stand for hits; i = inactive; ? = inconclusive; nt = no result given; + = active, no number. Compounds with a hit are over-represented: about 1.3% of the library has one in this group of screens.

SMILES	GLD-1 RNA inh	EBV gp42 inh	MEX-5 binding	eLon inh	Bcl-xL primary
COc1cccc(/C=N/NC(=O)c2ccncc2)c1OC(=O)c1ccc(Br)cc1	i	nt	i	i	34
O=S(=O)(O)c1cc(Cl)cc(N=Nc2ccc(O)cc2O)c1O	nt	nt	nt	i	nt
COC(=O)c1ccc(C2Nc3ccc(/C(C)=N/NC(=O)C(OC)c4ccccc4)cc3C3C=CCC32)cc1 (stereo unspecified)	i	nt	i	i	34
CCCCC(=Nc1ccc(N)cc1)C1=C(O)C(C(=O)OC)C(C)(C)CC1=O (stereo unspecified)	i	i	i	i	32
CCOC(=O)c1ccc(S(=O)(=O)Nc2cc(C(=O)O)ccc2Cl)cc1	i	i	i	i	i
COc1cc(OC)cc(C(=O)NCCCCCCNC(=O)c2cc(OC)cc(OC)c2)c1	i	nt	nt	i	44.4
CN1CCc2c(sc3c2C(=O)NC(c2ccco2)N3)C1 (stereo unspecified)	i	i	i	i	38
O=C1NCCCC2c3c(cc(Br)c(O)c3Br)OC12N1CCOCC1 (stereo unspecified)	i	i	i	i	i
Cn1c(NCCc2ccncc2)nc2cc(-c3ccsc3)sc2c1=O	nt	nt	nt	i	nt
COC(=O)/C(C#N)=C/c1ccc(-c2ccc(S(N)(=O)=O)cc2)o1	i	i	i	i	i
COc1ccc(NC(=O)CSc2nnnn2-c2ccccc2OC)c(OC)c1	i	nt	i	i	i
Cc1ccc(C)c2c1c1ccccc1n2C	i	i	i	i	i
CCOC(=O)Cn1nc(C)c(NC(=O)c2ccc(Cl)c([N+](=O)[O-])c2)c1C	i	i	i	i	i
COCCn1c(=N)c(S(=O)(=O)c2ccc(Br)cc2)cc2c(=O)n3ccccc3nc21	i	nt	-45	i	i
CN(C)c1ccc(/C=C(\C#N)C(=O)Nc2nc3c(s2)CCN(Cc2ccccc2)C3)cc1	i	106	i	i	i
CCC(C)(C#CCN1CCCCC1)OC(C)=O (stereo unspecified)	i	i	i	i	i
COc1ccc(-n2c(O)c(/C=N/Nc3nc(C)cc(C)n3)c3ccccc3c2=O)cc1OC	i	i	i	i	i
COc1ccc2c(c1)OCC1=C2CCC2(C)C(=O)CC=C12 (stereo unspecified)	39	i	i	nt	40
CCCN1CCN(CCNC(=O)Nc2cc(C)ccc2C)CC1	i	nt	i	i	i
CN(C)c1ccc(N=Cc2nc(-c3ccccc3)oc2O)cc1	i	166	-64	i	i
CS(=O)(=O)c1cc(N2CCOCC2)ccc1CNC[C@H]1O[C@@H](n2cnc3c(=O)[nH]c(N)nc32)[C@H](O)[C@@H]1O	nt	nt	nt	i	nt
Cc1ccc(OCCC(=O)OC(C)C(=O)Nc2c(C)n(C)n(-c3ccccc3)c2=O)cc1 (stereo unspecified)	i	nt	i	i	i
CCC(C)(C)NC(=O)C(c1ccc(OC)cc1)N(C(=O)CCC(=O)Nc1cc(C)on1)c1ccc2c(c1)OCO2 (stereo unspecified)	i	nt	i	i	i
COc1cc([C@@H]2[C@H]3CN(C)CC=C3C(C#N)=C(N)C2(C#N)C#N)cc2c1OCO2	i	i	nt	i	54
O=C1NCCCC2c3cc(O)c4ccccc4c3OC12N1CCCCC1 (stereo unspecified)	i	i	nt	nt	52
SMILES	GLD-1 RNA inh	EBV gp42 inh	MEX-5 binding	eLon inh	Bcl-xL primary
COC(=O)C1=C(O)/C(=C\c2ccc(CNS(=O)(=O)c3ccccc3)o2)N=C1C	i	i	i	i	45
CN(C)c1ccc(N2C(=O)CSC2=S)cc1	i	i	i	i	39
Cc1cccc(NCc2ccc(Br)cc2)n1	i	nt	i	i	i
CCC1=NN2C(=N)/C(=C\c3cccn3-c3cccc(Cl)c3)C(=O)N=C2S1	i	i	i	i	i
O=C(O)CCCN1C(=O)/C(=C/C=C/c2ccco2)SC1=S	i	i	i	i	46
CC(C)c1onc(C(=O)NC2CCCCC2)c1[N+](=O)[O-]	i	i	i	i	i
O=C(Nc1ccc2[nH]c3c(c2c1)CCCC3)c1ccco1	i	68.2	i	i	51.7
COc1ccc(N2C(=O)C(Cl)=C(Nc3ccccc3OC)C2=O)cc1	i	i	i	i	i
O=C(NCc1ccco1)C1CCCN1C(=O)Nc1ccc(Br)cc1 (stereo unspecified)	nt	nt	i	i	nt
O=C1c2ccccc2-c2onc3ccc(NCCCn4ccnc4)c1c23	198	i	?	nt	+
N#Cc1c2ccc(O)cc2n2ccccc12	i	i	i	i	45
CCC1=NN2C(=N)/C(=C\c3cccn3-c3ccc(Br)cc3)C(=O)N=C2S1	nt	59	i	i	nt
COC(CNC(=O)C1CCN(S(=O)(=O)c2ccc3nc4c(c(C(=O)O)c3c2)CC(C)CC4)CC1)OC (stereo unspecified)	i	nt	i	i	31
Cc1cccn2c(=O)c3cc(C#N)c(=NC(=O)c4cccs4)n(CC(C)C)c3nc12	i	i	i	i	i
COc1ccc(-n2c(O)c(/C=N/NS(=O)(=O)c3cc(C)ccc3C)c3ccccc3c2=O)cc1OC	i	i	-31	i	54
CCCCCn1nc(-c2ccccc2)c2nc3ccccc3nc21	i	161	?	i	i
COC/C=C/C1=CC2=CC(=O)C(C)(OC(=O)c3cnc4ccccc4n3)C(=O)C2=CN1CCCOC(C)C (stereo unspecified)	i	i	i	i	i
CC(C)=CCN1CCN(Cc2ccc(Sc3nncn3C)o2)CC1CCO (stereo unspecified)	i	i	i	i	i
COCCn1c(=N)c(S(=O)(=O)c2ccc(F)cc2)cc2c(=O)n3ccccc3nc21	i	nt	i	i	i
CC(C)N1CCN(CC#Cc2ccccc2)CC1CCO (stereo unspecified)	i	i	i	i	i
C=CCN1C(=O)C2(OCCCO2)c2cc(Cl)ccc21	i	nt	i	i	i
CCOC(=O)C1=C(c2ccccc2)N=c2s/c(=C\c3cc(OC)c(OC)c(OC)c3)c(=O)n2C1c1cccs1 (stereo unspecified)	i	i	i	i	35
NS(=O)(=O)c1ccc(N=Nc2c[nH]c(=O)c(O)c2)cc1	39.4	i	-89.0	i	129.5
CCCCCn1c(=O)[nH]c2cc(C(=O)Nc3ccc(OC)cc3)ccc2c1=O	i	nt	i	i	i
COc1cccc(CNC(=O)COC(=O)/C(C#N)=C/c2ccc(N(C)C)cc2)c1	123.2	nt	nt	i	117.3
O=C(Cc1nc2ccccc2[nH]c1=O)c1ccccc1	nt	52	-61	i	nt
Cc1ccccc1Nc1nc(Cl)c(C=O)s1	i	i	-40.8	i	i
N=c1oc2ccccc2cc1-c1nc(-c2ccccc2)cs1	i	i	i	i	i
